The source of these data is PubChem BioAssay AID1851 (National Center for Advancing Translational Sciences (NCATS), 2009).

Screen size: about 16,000 compounds; about 4,000 (25%) were called active. Roughly 26% stayed inconclusive and do not appear here. Only a sample is shown. Values without a mark were called inactive. Calls come from the whole dose curve; as a rule, active = well fitted curve in the direction sought with a large enough effect; inconclusive = small, poorly fitted or top-dose-only effect, or effect the other way; inactive = no such curve, though single readings can be large or run the other way.
% is set by controls: 0 for no effect and ±100 for the full control effect.

In the test the target is Cytochrome P450 2C9 (Homo sapiens) (UniProt P11712). The test can be described thus: Cytochrome panel assay with activity outcomes. The note with it: recombinant CYP, pro-luciferin dealkylation, luminescence, p450-cyp2c9; series mostly up to 57.1 µM; activity, negative = inhibition: at the top concentration.
Sequence of Cytochrome P450 2C9 (Homo sapiens) (P11712 whole entry, looked up): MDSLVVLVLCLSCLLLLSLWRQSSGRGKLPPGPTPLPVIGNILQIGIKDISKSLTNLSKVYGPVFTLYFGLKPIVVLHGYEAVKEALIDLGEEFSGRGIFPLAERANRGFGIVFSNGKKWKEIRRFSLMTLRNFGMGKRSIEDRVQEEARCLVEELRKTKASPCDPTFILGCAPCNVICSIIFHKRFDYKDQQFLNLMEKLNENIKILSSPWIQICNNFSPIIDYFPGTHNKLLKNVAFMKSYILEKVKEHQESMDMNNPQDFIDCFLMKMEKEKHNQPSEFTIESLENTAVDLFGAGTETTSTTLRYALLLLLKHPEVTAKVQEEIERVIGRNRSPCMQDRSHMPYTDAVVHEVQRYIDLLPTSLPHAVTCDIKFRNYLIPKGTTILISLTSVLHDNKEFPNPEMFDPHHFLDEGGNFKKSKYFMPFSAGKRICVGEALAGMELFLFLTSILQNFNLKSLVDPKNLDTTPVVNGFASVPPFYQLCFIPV
Regarding `CNC(=O)C(=O)NCCc1ccc(Cl)cc1`, the AC50 (as a rule, the midpoint of the concentration-response curve, whichever way the signal moves) was “inactive”. Turning to `CCOc1ccc(C(=O)CN2CCN(S(=O)(=O)c3ccc(F)cc3)CC2)cc1`, the “activity, negative = inhibition” value was -47.6%. Turning to `COc1ccccc1Nc1nc(-c2sc(NC(=O)c3ccccc3)nc2C)cs1`, the AC50 was 2.24 µM (active). Take `COC(=O)[C@@H]1CC[C@H](C)[C@@H](c2ccc(C)cc2)N1C(=O)c1ccc(/C=N\OC[C@@H]2O[C@H](c3ccccc3)C=C[C@@H]2Oc2ccc(OC)cc2)cc1`: the activity, negative = inhibition is -16.2% [at 11.4 µM]. On the same count and under the same terms, the same measure for `CCC[C@@H]1O[C@@H]2C[C@@H]3[C@H]4CCC5=CC(=O)C=C[C@@]5(C)[C@H]4[C@H](O)C[C@@]3(C)[C@@]2(C(=O)CO)O1`: -19% [at 25.6 µM]; for `CN(C)CCNC(=O)C1CCCNC1=O` (centres undefined): 1.04%; for `C[n+]1cccc(CNC(=O)/C=N/O)c1`: 4.55%. On the same count and under the same terms, the same measure for `N#Cc1c(-c2ccc3c(c2)OCO3)ccn2nc(-c3cccc(C(F)(F)F)c3)nc12`: 6.23%. Take `CCN(CC)C(=O)C1CC(=O)N(c2ccc(OC)cc2)C1c1ccc(OC)cc1` (centres undefined): the “activity, negative = inhibition” value is -35.3%. Still for that read-out and setting: the same measure for `CCCN[C@@H](C)C(=O)Nc1c(C)csc1C(=O)OC`: -10.3% [at 25.6 µM]. On to `COC(=O)CSc1nnc(-c2ccccc2OC)n1-c1ccc(C)cc1`, for which the “activity, negative = inhibition” value was -65.9%. As for `Cc1cccc(N/C(N)=N/c2nc(C)cc(C)n2)c1`, the AC50 entry was “inactive”.

In the case of `COc1ccccc1-c1ccc2ncnc(N(C)C)c2c1`, the “activity, negative = inhibition” value was -21.1% [at 2.29 µM]. Regarding `NS(=O)(=O)c1ccc(N=Nc2nc3[nH]c(=O)[nH]c(=O)c3[nH]2)cc1`, the activity, negative = inhibition was 0.503% [at 11.4 µM].

`CC(C)[C@H](NC(=O)OC(C)(C)C)[C@@H](O)CC(=O)OC(C)(C)C`: the activity, negative = inhibition was 20.6% [at 11.4 µM].

With `CCn1c2ccccc2c2cc(NC(=O)C/C(C)=N/NC(=O)c3ccccc3N)ccc21`, the AC50 is 35.5 µM (active).

As to `CCN1C(=O)C(CC(=O)Nc2ccc(OC)cc2)N(Cc2cccs2)C1=S` (centres undefined), the AC50 is 7.08 µM (active). On the same count and under the same terms, the same measure for `COC(=O)c1sccc1NC(=O)CSc1ccccc1NS(=O)(=O)c1ccc(Cl)cc1`: 1.78 µM (active); for `O=C(Nc1ccnc(-c2cccnc2)n1)c1ccccc1Cl`: 15.8 µM (active). Consider `C/C(=N\Nc1nnc(C)c(=O)[nH]1)C(=O)O`, for which the “activity, negative = inhibition” value is 23.7%. Consider `O=C(c1ccncc1)N1CCC2(CC1)CN(C(c1ccccc1)c1ccccc1)C2`, for which the AC50 was 10 µM (active).

As for `COc1cccc(NC(=O)C2c3cc(OC)c(OC)cc3C(=O)N(C)C2c2cccnc2)c1` (centres undefined), the “activity, negative = inhibition” value is -19.8%.

For `CN(C)C(=O)c1ccc(-c2cc(NCc3ccccc3)ncn2)cc1`, the activity, negative = inhibition was 6.12% [at 2.29 µM].

Turning to `CC1(C)CC(=O)C2=C(C1)Nc1cc3c(cc1C2c1ccc(F)cc1)OCO3` (centres undefined), the AC50 was 4.47 µM (active).

Regarding `O=[N+]([O-])c1ccc(S(=O)(=O)Cc2ccccc2)c2nonc12`, the AC50 is 0.316 µM (active). For `CN1CCCC2(CCN(C(=O)c3cc(C(F)(F)F)cc(C(F)(F)F)c3)CC2)C1`, the “activity, negative = inhibition” value is 6.14%.

`COCCCNC(=O)CCC(=O)Nc1ccc2nc(N3CCOCC3)cc(C)c2c1`: the “activity, negative = inhibition” value was -26.7%. On the same count and under the same terms, the same measure for `CN(c1ccc(C(=O)NC2CC3CCC2C3)cc1)S(C)(=O)=O` (centres undefined): 15.8%; for `O=CN1CCN(C[C@H](O)CN2CCCCC2)CC1`: -3.16% [at 11.4 µM]; for `CCC(=O)OCC(=O)[C@@]1(OC(=O)CC)[C@H](C)C[C@@H]2[C@H]3CCC4=CC(=O)C=C[C@]4(C)[C@]3(Cl)[C@@H](O)C[C@@]21C`: -6.62% [at 25.6 µM].

For `CC(C)N(C(=O)CSc1nc2ccccc2n1-c1ccccc1)C(C)C`, the AC50 is 15.8 µM (active). Turning to `COC(=O)[C@@]1(Cc2ccc(OC)cc2)[C@H]2c3cc(C(=O)N4CCCC4)n(CCc4c[nH]c5cc(F)ccc45)c3C[C@H]2CN1C(=O)c1ccccc1`, the AC50 is 3.16 µM (active). The same measure, in the same setting: the same measure for `COC(=O)C1=C(C)C(c2ccc(OC)cc2)NC(=S)N1` (centres undefined): 15.8 µM (active). On to `O=C(Cn1c(C(F)(F)F)nc2ccccc21)c1ccc(F)cc1`, for which the AC50 was 3.55 µM (active). For the molecule `COc1ccc(C(=O)N2CCC3(CCN(C)CC3)CC2)cc1`, the “activity, negative = inhibition” value was -6.61%. Same read-out and setting: the same measure for `CC(C)CO/N=C1/C[C@@H](O)[C@@H](O)[C@@H]2[C@@H]3C(=O)N([C@@H](C)c4ccccc4)C(=O)[C@H]3CC[C@@H]12`: -15.7% [at 11.4 µM]. Still for that read-out and setting: the same measure for `Cc1noc(C)c1-c1nccc(Nc2ccc(F)cc2)n1`: 25.8% [at 2.29 µM]; for `Cc1ccc(-n2c3c(c(=O)[nH]c2=O)C(NS(=O)(=O)c2ccc(C)cc2)(C(F)(F)F)C(=O)N3)cc1` (centres undefined): -22.2%. The same measure, in the same setting: the same measure for `COc1ccccc1-c1nccc(-n2ccnc2)n1`: 6.88% [at 2.29 µM]. With `CCC[C@H](Sc1nc(N)nc2nc[nH]c12)C(=O)O`, the activity, negative = inhibition was -1.85% [at 11.4 µM]. Take `CC(C)(C)c1ccc(C(=O)NCc2ccc(Cl)cc2)cc1`: the “activity, negative = inhibition” value was 9%.

On to `CCCOc1ccc(N2C(=O)CC(S/C(N)=N/N=C(\C)c3cccs3)C2=O)cc1` (centres undefined), for which the AC50 was 4.47 µM (active). On to `Cc1noc(C)c1-c1nc(Nc2ccc(F)cc2)c2ccccc2n1`, for which the “activity, negative = inhibition” value is -2.69% [at 2.29 µM]. The same measure, in the same setting: the same measure for `CCCS(=O)(=O)N1CCCC(C(=O)NCCCN2CCN(c3ccc(F)cc3)CC2)C1` (centres undefined): 2.11%. For the molecule `O=c1nc(-c2ccccc2)cn[nH]1`, the “activity, negative = inhibition” value was 16.6%. Consider `C[C@@H](CCC(=O)O)C(=O)O`, for which the activity, negative = inhibition was 3.2% [at 11.4 µM]. In the case of `O[C@@H](c1cc([C@@]23C[C@H]4CC[C@@H]2C[C@H](C4)C3)nc2c(Cl)cc(Cl)cc12)[C@@H]1CCCCN1`, the “activity, negative = inhibition” value is -4.65% [at 11.4 µM]. Same read-out and setting: the same measure for `CN(C)c1ccccc1CN1CCCN(Cc2ccccc2N(C)C)C1c1ccncc1`: -12% [at 11.4 µM].

With `CC(C)OC(=O)C(C)(C)Oc1ccc(C(=O)c2ccc(Cl)cc2)cc1`, the activity, negative = inhibition was -71.5% [at 25.6 µM].
